Molecules are shown by their SMILES. In all, about 68,000 compounds went through this assay and about 2,700 (4%) showed an effect of 50% or more. The sample holds strong results, similar compounds and a random draw of the others, so the mix is not that of the screen.

The subject of the experiment is Plasmodium berghei. In words: Screen against P. berghei liver stage (PbLuc), transformed with Luciferase, at 2uM. In kind it is functional, HepG2. The settings on record: tested at 2 uM.
Take `CN1C(=O)CCC12CCCN(C(=O)c1ccncc1F)C2` (centres undefined): the INHIBITION was determined as -39.56%.
For `CC(C)c1nc(C2CCCN2Cc2ccncc2Cl)no1` (centres undefined), the INHIBITION was 60.09%.
To `CCn1cnnc1CNC(=O)N1CCOCC1` belongs 27.31%; to `Cc1cccc(CN2C[C@@H]3CN(C(=O)NC(C)C)C[C@@H]3C2=O)n1`, 35.34%; to `CC(C)CN1CCN(C(=O)c2ccn(C)c(=O)c2)CC1`, 1.36%.
To `Cn1c(C2CC2)nc2c1CCN(CC(=O)Nc1nncs1)C2` belongs 22.51%; to `Cc1noc([C@H]2CC[C@@H]3[C@@H](CCN3S(=O)(=O)C3CC3)O2)n1`, 1.83%; to `Cc1nccn1CCN(C)C(=O)C1CCN(C(=O)C2CCC2)CC1`, 20.45%.
Regarding `Nc1nc2cn(C3CCCC3)c(=O)c-2c[nH]1`, the INHIBITION came to -33.11%.
To `O=C(c1cscn1)N1CCN2C[C@H](OCc3cccnc3)C[C@H]2C1` belongs 50.12%; to `O=C(NCCn1cccn1)c1nnc2ccccc2n1`, 7.42%; to `CC1COCCN1C(=O)COc1ccc(Oc2ccccn2)cc1` (centres undefined), 41.88%.
To `CC(Cn1cccn1)n1cnc2ccc(F)cc2c1=O` (centres undefined) belongs 32.71%.
As to `CCNC(=O)N1CCc2ccc(NC(=O)C(C)c3ccsc3)cc21` (centres undefined), the INHIBITION is listed as -44.17%.
In the case of `O=C(c1cn2ccsc2n1)N1CCN(CC2CC2)[C@@H]2CS(=O)(=O)C[C@@H]21` it was -18.12%; in that of `CC(CN1CCOCC1)NC1CCN(Cc2cccc(O)c2)CC1` (centres undefined), 58.12%.
In the case of `CCN(CC)C(=O)c1ccc(COc2ccccc2C#N)o1`, the INHIBITION is on record as 9.54%.
Turning to `CSCC(C)(O)CNc1cccc(F)c1C(C)=O` (centres undefined), the INHIBITION stood at 8.75%.
To `Cc1noc(C)c1CC(=O)N1CCC(c2ccn3nccc3n2)CC1` belongs 52.57%; to `CCOCCCC(=O)Nc1ccc(OCc2noc(C3CC3)n2)cc1`, 18.09%; to `O=C1N(CC2CC2)CCC12CCN(c1ncccn1)CC2`, 8.37%.
In the case of `Cn1nc(Cn2cccc2)c2c1CN(Cc1ccoc1)C2` it was 50.32%; in that of `CC1=Nc2c(c(=O)[nH]n2C(C)C)C(c2ccc3c(c2)OCCO3)S1` (centres undefined), -19.21%; in that of `CCN1CCN(C)C(=O)C12CCN(Cc1cccc(C)c1)CC2`, 60.6%.
In the case of `CCN(CC)C(=O)CCc1c(C)nc2cc(O)nn2c1C` it was 18.97%; in that of `O=C(CCC1CCN(C2CSCCSC2)CC1)NCC1CCCO1` (centres undefined), -15.37%; in that of `O=C(O)[C@@H]1CN(Cc2c[nH]c(CC3CCCC3)n2)C[C@H]1c1ccncc1`, 25.35%.
Turning to `O=c1cccnn1CC1CN(CC2CCCC2)Cc2nccn2C1` (centres undefined), the INHIBITION amounted to 52.83%.
To `CC(C)c1cc(C2CCCN2C(=O)c2cn3ccsc3n2)no1` (centres undefined) belongs -46.68%.
On to `Oc1cccc(CN2CCN(C3CCc4ccccc4C3)CC2)c1` (centres undefined), for which the INHIBITION is recorded as -5.87%.
In the case of `Cc1cc(C(=O)N(C)Cc2cccs2)nc(N2CCCC2)n1` it was 50.9%; in that of `COCc1ccccc1NC(=O)[C@@H]1CCCN1C(=O)c1ccco1`, 1.86%; in that of `CC(Oc1ccccc1)C(=O)N1CCCN(Cc2nccn2C)CC1` (centres undefined), -12.05%.
Take `CC(C)c1nnc2n1CCN(C(=O)CN(C)Cc1ccccc1)C2`: the INHIBITION is -58.05%.
To `CC(C)c1nnc2n1CCN(Cc1csc(-c3cnn(C)c3)n1)C2` belongs 47.25%.
To `CCOc1ccccc1CC(=O)N1C[C@@H](C(=O)O)[C@H](c2ccncc2)C1` belongs -36.68%.
To `COc1cccc(CN2CCCC2c2ccc[nH]2)c1` (centres undefined) belongs 68.02%; to `O=C(NCc1nnc2n1CCCCC2)N1CCc2sccc2C1`, 32.11%.
Take `Cc1ccc(OCC(C)NS(C)(=O)=O)cc1C` (centres undefined): the INHIBITION was determined as 52.85%.
To `Cc1cccc(CN2CCc3[nH]nc(C(=O)N(C)C)c3C2)n1` belongs -25.31%; to `C[C@]1(O)CCN(Cc2ncccc2F)C[C@@H]1Oc1cccc(F)c1`, 14.47%; to `C[C@@H]1CN(C(=O)c2ccsc2)C[C@]12CCN(c1ccsc1)C2=O`, -1.79%.
In the case of `Cc1nc(N)cc(C2CCN2CCC(N)=O)n1` (centres undefined) it was 11.32%; in that of `CCOC(=O)c1c(NC(=O)CN2CCN(C(C)=O)CC2)sc2c1CCC2`, 25.47%; in that of `COc1ccc(NC(=O)N2CCCC2c2ccco2)cc1OC` (centres undefined), -28.88%.
To `COCCc1noc(-c2ccc(=O)[nH]c2)n1` belongs -18.6%; to `O=C(NCc1cccnc1)C1CN(c2cnc3ccccc3n2)CCN1` (centres undefined), -6.53%.
`CCS(=O)(=O)N1CCOC2(CCCN(c3cccc(C#N)c3)C2)C1` (centres undefined): the INHIBITION turned out to be 56.76%.
To `COc1cc(-c2nc3c([nH]2)CCCNC3=O)ccc1O` belongs -58.91%.
With `c1ccc(COC[C@@H]2CCC[C@]23CN(Cc2nccs2)CCO3)nc1`, the INHIBITION is 17.24%.
As for `O=C(NS(=O)(=O)c1cc(Cl)ccc1Cl)c1cccc2c1OCCO2`, the INHIBITION turned out to be -55.23%.
To `CN(c1ccc(C(N)=O)nn1)C1CCC1` belongs -35.26%; to `Cc1noc(CNc2ccc(C(=O)N3CCCC(C)C3)cc2C)n1` (centres undefined), 31.57%.
For `CN1CCC(N(CCc2ccccc2)C(=O)c2ccc(C#N)nc2)CC1`, the INHIBITION was 31.12%.
Take `Cc1cccc2nc(CSCC(=O)Nc3nnc(C(C)C)s3)cc(=O)n12`: the INHIBITION is listed as 52.21%.
In the case of `Cc1nc(N2CCN(C(=O)c3ccsc3)CC2)c2cnn(C)c2n1` it was 42.11%; in that of `O=C(NCCn1ccnc1)c1ccn(-c2cccc(F)c2)n1`, 8.37%; in that of `CN(Cc1ccsc1)C(=O)c1cccc(F)c1`, 14.82%.
In the case of `Cc1ccc(CCNC(=O)NCc2cccc(OC(F)F)c2)cn1` it was -16.71%; in that of `Cc1cc(OCC(=O)NS(=O)(=O)c2c(C)noc2C)ccc1Cl`, -12.48%; in that of `COC(=O)[C@H]1C[C@@H](O)CCN1S(=O)(=O)c1ccc(F)cc1F`, 16.25%.
On to `O=C1[C@H]2CN(Cc3ccncc3)C[C@H]2CN1c1cncnc1`, for which the INHIBITION amounted to 54.41%.
As for `Cc1cnc(N2C[C@H]3CN(Cc4csc(C)n4)C(=O)[C@H]3C2)nc1`, the INHIBITION is given as 22.18%.
To `CN(C)c1cc(C2CCCN(S(=O)(=O)C3CCCC3)C2)ccn1` (centres undefined) belongs 29.89%; to `C=C(C)COc1cccc(C(=O)N(CC)Cc2noc(C)n2)c1`, 76.82%; to `c1ccc2c(c1)N(CC1CCOC1)CC21CCN(c2cnccn2)CC1` (centres undefined), -39.01%.
On to `Cc1cc(NC(=O)CN2CCCC2c2noc(C)n2)n(C(C)(C)C)n1` (centres undefined), for which the INHIBITION came to 7.71%.
In the case of `COCCNc1nc2c(c(NCCc3cccs3)n1)CCNCC2` it was -15.37%; in that of `OCCc1cc(CC2(NCc3ccncc3)COC2)no1`, 24.64%; in that of `CCn1cnc(NC(=O)NCC2CCS(=O)(=O)CC2)n1`, 28.85%.
For the molecule `CNC(=O)N1CCC2(COCc3c(C)nc(NCc4ccco4)nc32)C1` (centres undefined), the INHIBITION is 16.91%.
With `O=C(Cc1ccc2c(c1)OCCO2)NCCc1nnc2n1CCC2`, the INHIBITION was -29.94%.
Take `Cc1ncc(CN(Cc2ccccn2)Cc2ccccc2Cl)n1C`: the INHIBITION was -6.19%.
Take `O=C1N(Cc2ccccc2F)CCCC12CCN(C1CCSCC1)C2` (centres undefined): the INHIBITION came to 11.26%.
To `CC(c1ccco1)N(C(=O)c1cccc(C#N)c1)C1CC1` (centres undefined) belongs 32.93%.
In the case of `Cc1cccc(C)c1OCCNC(=O)NC(C)c1nncn1C` (centres undefined), the INHIBITION was determined as 64.53%.
To `O=C(CCC1CCCO1)NCc1ccc(Br)cc1F` (centres undefined) belongs 1.52%; to `CSc1ccc(C(=O)C2CCCN(C(=O)CCCn3cncn3)C2)cc1` (centres undefined), 49.98%; to `Cc1ccc(CNC(=O)Cn2nc(-c3ccc(F)cc3)oc2=O)cc1F`, 1.6%.
In the case of `O=C(C1CC1)N1CCN(c2ccc(-n3cncn3)nn2)CC1` it was 42.14%; in that of `CN(C)c1cc(CNC(=O)Nc2cccnc2N2CCCC2)ccn1`, -43.4%; in that of `COCCN(C)CC(=O)N1C[C@@H](NC(C)=O)[C@H](c2ccc(OC)cc2)C1`, 53.13%.
To `Cc1ccc(CN2Cc3c(C(=O)N4CCCC4)nn(C)c3C2)s1` belongs -64.97%; to `O=C(Cc1ccsc1)N1CCN(CCOc2ccccc2)CC1`, 6.17%.
With `O=C(c1ccno1)N1CCO[C@@H]2CC(COCc3ccccn3)C[C@H]21` (some centres undefined), the INHIBITION is on record as 43.24%.
In the case of `CCc1nn(C)c(Cl)c1CN1CCN(c2ccc(C(N)=O)cn2)CC1` it was 33.16%; in that of `Cc1cc(C)c(S(=O)(=O)Nc2c(C)nc(N(C)C)nc2C)cc1C`, -46.61%; in that of `c1ccc(COC[C@]23COC[C@H]2CN(c2ncccn2)C3)nc1`, -19.09%.
In the case of `CCc1cnc(CN(C(C)=O)C2CCN(CCS(C)(=O)=O)C2)o1` (centres undefined) it was -9.62%; in that of `CNc1nc(CNC(=O)Nc2cccc(C)c2Cl)cs1`, 15.4%; in that of `Cn1cc(C(=O)Nc2cccc(F)c2)ccc1=O`, -66.38%.
As to `CCOc1cccc(C(=O)Nc2ccn(CC)n2)c1`, the INHIBITION was 6.64%.
As for `CCN(CC)C(=O)CSc1sc2c(O)cc(=O)[nH]c2c1C(N)=O`, the INHIBITION is reported as -56.02%.
Consider `CC(C)C(=O)NCc1ccccc1NS(=O)(=O)c1ccccc1`, for which the INHIBITION is -1.56%.
For `O=S(=O)(c1c(Cl)nc2sccn12)N1CCCC2(CCNC2)C1` (centres undefined), the INHIBITION was 12.83%.
Take `Cc1cc(C(=O)NCCCn2nccc2C2CC2)c(=O)[nH]c1C`: the INHIBITION is 49.45%.
To `Cn1nc(Br)c2c(NCCS(N)(=O)=O)ncnc21` belongs 20.21%.
With `CCCN1CCN(C(=O)c2cccc(C)n2)[C@H]2CS(=O)(=O)C[C@H]21`, the INHIBITION is given as 6.84%.
In the case of `CN1CCN(C(=O)C2(NC(N)=O)CCCCC2)Cc2ccccc21` it was 50.61%; in that of `CCc1cc(NC(=O)C2CCCN(C(=O)c3ccncc3)C2)[nH]n1` (centres undefined), -7.81%.
To `OC1CN(Cc2ccccc2)CCN(c2ccncc2)C1` (centres undefined) belongs 1.42%.
In the case of `Cc1ccnn1CCC(=O)N1CCC(c2cnccn2)CC1` it was 55.74%; in that of `COc1cc(CN2CCCCCC2c2cccs2)cc(OC)c1O` (centres undefined), 50.46%.
`CC(C)Cc1cc(NC(=O)c2ccccn2)n(C)n1`: the INHIBITION is 7.13%.

For the origin of these results see ChEMBL document CHEMBL4513216, “Probing the Open Global Health Chemical Diversity Library for Multistage-Active Starting Points for Next-Generation Antimalarials” (ACS Infect Dis, 2020).
